Entries with a potency or affinity are not part of this list. Active and inactive are the calls of the source. No cut-off is given here; in the data, nearly all actives have IC50 up to about 0.91 µM.
target: Calcium-dependent protein kinase 4 (Plasmodium falciparum (isolate 3D7)) (UniProt Q8IBS5); assay: PfCDPK4 kinase inhibitors, biochemical, TCAMS library (AID 1159588); details: recombinant PfCDPK4, Kinase-Glo ATP depletion luminescence
Sequence (Q8IBS5 whole entry, looked up): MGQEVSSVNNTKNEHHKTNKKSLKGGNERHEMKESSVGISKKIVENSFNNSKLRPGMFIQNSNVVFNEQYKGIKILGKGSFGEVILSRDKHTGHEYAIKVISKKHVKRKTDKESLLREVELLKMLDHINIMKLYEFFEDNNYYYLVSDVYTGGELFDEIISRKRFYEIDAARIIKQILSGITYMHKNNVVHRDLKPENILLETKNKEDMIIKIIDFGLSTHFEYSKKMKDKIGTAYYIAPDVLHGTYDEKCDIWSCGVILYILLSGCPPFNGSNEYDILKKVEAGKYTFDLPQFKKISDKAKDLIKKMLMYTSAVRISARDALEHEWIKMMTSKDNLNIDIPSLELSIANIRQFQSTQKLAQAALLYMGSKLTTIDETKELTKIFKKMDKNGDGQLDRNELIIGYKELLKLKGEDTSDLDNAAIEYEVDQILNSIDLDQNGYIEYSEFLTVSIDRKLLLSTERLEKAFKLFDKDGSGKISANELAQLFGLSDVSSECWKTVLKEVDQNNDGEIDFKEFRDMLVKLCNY

outcome, inactive:
COc1ccc(Cc2cnc(N)nc2N)cc1OCCCOc1ccccc1, CCOC(=O)c1c(-c2ccccc2)c(C(=O)OCC)n2ccccc12, Cc1cc(=O)c(-c2ccc(S(=O)(=O)c3ccc(Cl)cc3)cc2)c(C)[nH]1, Cc1[nH]c(C)c(-c2ccc(Oc3ccc(Cl)cc3)c(Cl)c2)c(=O)c1Br, COc1ccc2c(CNCCCCCCNCc3c(OC)ccc4cc(OC)ccc34)c(OC)ccc2c1, Cc1cc2c3c(N)nc(N)nc3ccc2n1C, COc1ccc(Cc2cnc3nc(N)nc(N)c3c2C)cc1OC, Nc1nc(N)c2c(Oc3ccc(Cl)c(Cl)c3)cccc2n1, CCCCCCCN(Cc1ccc(OC(C)(C)C(=O)OCC)cc1)C(=O)Cc1ccc(F)cc1F, Oc1c(CNC2CCCCC2)cc(Cl)c2ccccc12, COc1ccc2c(c1CNCCCCCCNCc1c(OC)ccc3c1CCCC3)CCCC2, COc1cc(Cc2cnc(N)nc2N)cc(OCCCCCCC(=O)O)c1OC, CCCCNCCOc1ccc(-c2nc(-c3ccccc3)c(-c3ccccc3)[nH]2)cc1, Nc1nc(N)c2c(Sc3ccc(F)cc3)cccc2n1, Cc1[nH]c(C)c(-c2ccc(Oc3ccc(F)cc3)cc2)c(=O)c1Br, Cc1[nH]c(C)c(-c2ccc(-c3ccc(F)cc3)cc2)c(=O)c1Cl, Cc1[nH]c(C)c(-c2ccc(Oc3cccc(OC(F)(F)F)c3)cc2)c(=O)c1Cl, CC1CN=C(c2ccc(NC(=O)Nc3ccc(C4=NCC(C)N4)cc3)cc2)N1 (stereo not drawn)
